Source: PubChem BioAssay (NCI)
This is part of a sample that, as a whole, favours compounds with a hit. Of some 83,000 tested, about 20% had one in any assay.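 Results are percent growth after 48 hours of single-concentration exposure. 100 means growth as in untreated cells, lower positive values show inhibition; negative values down to -100 show cell death.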 Activity calls are given as the source filed them. How the source made its calls: active means growth percent below 10; inactive means the rest.

tested on: HOP-62 NSCLC; test: NCI-60 one-dose screen, 48 h (100 = growth as untreated, 0 = no growth, -100 = all killed); conditions: 10 µM

SMILES	growth
C[n+]1c2ccccc2nc2ccccc21	-18.8% (active)
C=CCn1c(SCC(=O)Nc2ccc(C(=O)/C=C/c3ccc(OC)cc3)cc2)nnc1-c1ccc(OC)c(OC)c1	92.6% (inactive)
Cc1n[nH]c(C)c1N=Nc1cccc2c1C(=O)c1ccccc1C2=O	96.9% (inactive)
CC[C@H]1OC(=O)[C@H](C)[C@@H](O[C@H]2C[C@@](C)(OC)[C@@H](O)[C@H](C)O2)[C@H](C)[C@@H](O[C@@H]2O[C@H](C)C[C@H](N(C)C)[C@H]2O)[C@](C)(OC)C/C(C)=C2/O[C@@]1(C)C=C2C	77.9% (inactive)
CCOC(=O)CN(c1sc(C)c(C)c1C(=O)OCC)S(=O)(=O)c1ccc(C)cc1	94.1% (inactive)
Cc1noc(C)c1CSc1ccccc1C(=O)N1CCN(c2cccc(C(F)(F)F)c2)CC1	91.5% (inactive)
O=C(CCCSc1nc(-c2ccccc2)cc(-c2ccc(Cl)cc2)n1)NO	12.5% (inactive)
O=C(Nc1ccc(F)cc1)c1cc2ccccc2cc1O	78.7% (inactive)
COc1ccc(-c2cc(-c3ccccc3)nc(SCCCCCCC(=O)NO)n2)cc1	57.2% (inactive)
COc1cc2c(cc1NC(=O)C(F)(F)F)-c1ccc(NC(=O)C(F)(F)F)cc1C2	45.4% (inactive)
S=C(NCc1ccccc1)NCc1ccccc1	94.2% (inactive)
NNC(=O)Oc1c(Cl)cc(Cl)cc1[N+](=O)[O-]	94.6% (inactive)
Cc1c(Cl)cccc1NC(=O)CN1CCOCC1	93% (inactive)
O=C1c2ccccc2C(=O)N1CCCCNc1ccccc1	122% (inactive)
